The results in this text go back to PubChem BioAssay (NCI).

Compounds without any hit were thinned out: in the full panel of roughly 83,000, 20% have a hit.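 Cells were grown in 96-well plates and exposed to the test compound at a single concentration for 48 hours; results are reported as percent growth, with values below 10 considered active.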 Values without a mark were called inactive. Activity calls are given as the source filed them.

Experiment in all cases: NCI-60 one-dose screen, 48 h (100 = growth as untreated, 0 = no growth, -100 = all killed)
Holding throughout (details): 10 µM unless noted

The subject of assay [1] is EKVX NSCLC.
In assay [2] the test system is SN12C renal.
Assay [3] relates to UO-31 renal.
Assay [4] has as its system TK-10 renal.
Assay [5] deals with ACHN renal.
Assay [6] has as its system CAKI-1 renal.
Assay [7] relates to A498 renal.
In assay [8] the test system is CCRF-CEM leukemia.
In assay [9] the test system is MOLT-4 leukemia.
Assay [10] concerns SR leukemia.
Assay [11] has as its system RPMI-8226 leukemia.
In assay [12] the test system is OVCAR-8 ovarian.
For assay [13], the system named is OVCAR-5 ovarian.
Assay [14] concerns OVCAR-4 ovarian.
Assay [15] deals with SK-OV-3 ovarian.
Assay [16] relates to IGROV1 ovarian.
Assay [17] concerns OVCAR-3 ovarian.
Assay [18] concerns HS 578T breast.
Assay [19] relates to NCI/ADR-RES ovarian.
Assay [20] deals with T-47D breast.

Regarding `O=C(NNc1nc2cc(F)ccc2n2c(CN3CC4(COC4)C3)ccc12)c1cnccn1`, the growth is 17.6% in assay [1]; 22.4% in [2]; 13.7% in assay [3]; 38.9% in assay [4]; 13.7% in [5]; 19.3% in assay [6]. The growth in assay [7] is -6.2% (active); in [8], 4.02% (active); in assay [9], 6.4% (active); in assay [10], 0.659% (active); in assay [11], 22%; in assay [12], 8.35% (active). In addition, the growth in [13] was 38.1%; in assay [14], 33.3%; in assay [15], 15.2%; in [16], 18.6%; in [17], 16.1%; in assay [18], 65.3%. The growth in [19] is 22%; in assay [20], 26.2%.
Regarding `CC(C)(C)Nc1nc2c(OCCc3ccccc3)cccn2c1-c1ccc(O)cc1`, the growth in assay [1] was 38.9%; in assay [2], 64.3%; in assay [3] it was 57.3%; in assay [4], 113%; in assay [5] it was 65.1%; in [6], 80.1%. Moreover, the growth in assay [7] was 103%; in [8], 38.5%; in assay [9], 22.7%; in assay [10], 32.5%; in assay [11] it was 19%; in assay [12], 65.9%. Also, the growth in assay [13] is 70.2%; in [14] it was 65%; in assay [15] it was 110%; in assay [16], 75.4%; in assay [17], 74.9%; in [18], 86.7%. For the same molecule, the growth in [19] is 50.4%; in assay [20], 35.9%.
Turning to `CN1CCN(Cc2ccc(NC(=O)c3cncc(C#Cc4cnc5[nH]ncc5c4)c3)cc2C(F)(F)F)CC1`, the growth in [1] is 55.4%; in assay [2], 14.4%; in [3], 2.97% (active); in [4], 49.7%; in [5], 8.5% (active); in assay [6], -13.2% (active). Also, the growth in assay [7] was -5.79% (active); in assay [8] it was 20.1%; in assay [9] it was 16.9%; in assay [10], 10.6%; in assay [11], 31.2%; in [12], 41.3%. In addition, the growth in [13] was 41.6%; in assay [14] it was 54.5%; in assay [15], 2.28% (active); in assay [16], 7.92% (active); in assay [17] it was 51.9%; in assay [18], 20.1%. Besides, the growth was 75.8% in assay [19] and 40.7% in assay [20].
For the molecule `COc1ccc2[nH]cc(-c3cc(N)n4nc(-c5c[nH]c6ccc(OC)cc56)cc4n3)c2c1`, the growth in [1] was 80.1%; in [2], -64% (active); in [3], -22.8% (active); in assay [4], 16.5%; in assay [5], -31.9% (active); in assay [6], -52.1% (active). Also, the growth was 83.1% in [7]; 0.363% (active) in assay [8]; -2.24% (active) in [9]; -23.6% (active) in assay [10]; -22.7% (active) in assay [11]; -62.6% (active) in assay [12]. Moreover, the growth in assay [13] was 8.81% (active); in [14], -8.27% (active); in assay [15] it was 144%; in [16] it was 44.5%; in [17], 103%; in [18] it was 121%. Further, the growth in [19] was 88.6%; in assay [20] it was -21.7% (active).
Turning to `N#Cc1c(-c2ccc(Cl)cc2)nc(SCc2ccc(F)cc2)nc1N1CCNCC1`, the growth in [1] is 73.7%; in [2], 52.2%; in assay [3] it was 51.3%; in assay [4], 92.7%; in assay [5], 36%; in [6], 49.8%. Moreover, the growth is 65% in [7]; 37% in assay [8]; 7.99% (active) in assay [9]; -48.5% (active) in assay [10]; -36.9% (active) in assay [11]; 38.6% in assay [12]. Besides, the growth in assay [13] is 86%; in assay [14] it was 78.7%; in assay [15], 117%; in [16], 39.1%; in assay [17], 37.9%; in assay [18], 83.3%. The results for the growth in assay [19] and in [20] were 51.2% and 71.3%, respectively.
`Cc1sc2nc(NCc3ccccc3Cl)[nH]c(=O)c2c1C`: the growth is 98.1% in assay [1]; 93.8% in assay [2]; 94.5% in assay [3]; 112% in [4]; 94.8% in assay [5]; 87.2% in [6]. The growth in assay [7] is 81.3%; in assay [8] it was 65.3%; in assay [9], 69.7%; in assay [10] it was 50.2%; in [11], 82.8%; in assay [12], 88.1%. Besides, the growth in assay [13] is 102%; in assay [14], 101%; in assay [15], 114%; in assay [16] it was 90.6%; in assay [17], 123%; in [18], 99%. Also, the values for the growth in assay [19] and in assay [20] were 104% and 94.6%, respectively.
Consider `CCN(CC)c1ccc(C=O)c(OCc2cn(CC(=O)Nc3ccc(Cl)cc3)nn2)c1`, for which the growth was 82.8% in assay [1]; 63.5% in [2]; -58.2% (active) in assay [3]; 83.8% in assay [4]; 24.3% in [5]; 57.5% in assay [6]. Also, the growth in assay [7] is 89.2%; in assay [8], 72.7%; in assay [9], 51.9%; in assay [10] it was 47%; in assay [11], 57.9%; in [12], 75.3%. Also, the growth was 91% in assay [13]; 70.4% in assay [14]; 86.8% in assay [15]; 74.7% in assay [16]; 83.5% in assay [17]; 87.8% in assay [18]. Besides, the growth is 84.2% in assay [19] and 59.8% in assay [20].
